Drawing on ChEMBL document CHEMBL4513216, “Probing the Open Global Health Chemical Diversity Library for Multistage-Active Starting Points for Next-Generation Antimalarials” (ACS Infect Dis, 2020), this text covers INHIBITION for 105 molecules.

The whole screen tested about 69,000 compounds, of which about 8,600 (12%) showed an effect of 50% or more. This is one part of a sample in which strong results are shown more often than they occur.

The test deals with Plasmodium berghei. The test is described as follows: Screen against P. berghei liver stage (PbLuc), transformed with Luciferase, at 10uM. The test is classed as functional, HepG2. The note with it: tested at 10 uM.
`Cc1nn(-c2ccccc2)c(C)c1CN1CCNCC1`: the INHIBITION was 40.9%.
With `Cc1noc(C)c1CN1C[C@@H](OCC(=O)N(C)C)[C@H]2OCCC[C@H]21`, the INHIBITION was 74.8%.
In the case of `CSCCC(NC(N)=O)C(=O)Nc1ccc(-n2cccn2)nc1` (stereo not given) it was 1.79%.
In the case of `CCc1nc(CN2CCCN(C(=O)c3ccco3)CC2)cs1` it was 53.9%; in that of `Cn1ccnc1-c1cccc(NC(=O)NCCCO)c1`, 10%.
Regarding `CC(=O)N1CCC(c2cccc(-c3cccc(C(=O)O)c3)n2)CC1`, the INHIBITION is on record as 25.8%.
On to `O=C(CSC1=NS(=O)(=O)c2cc(F)ccc2N1)Nc1ccc(Cl)c(Cl)c1`, for which the INHIBITION is 57.3%.
In the case of `O=C(c1ccc(Oc2cccnc2)cc1)N1CCN(CCO)CC1` it was 40.6%; in that of `CNC(=O)COC1COC2(CCN(c3ncccn3)CC2)C1` (stereo not given), 27.5%.
In the case of `C[C@@H]1C(=O)NC[C@H]2CN(CCc3ccccc3)C[C@H]21` it was 26.6%.
In the case of `COc1cccc2c1N(CC(=O)Nc1ccc(Br)cn1)CCC2` it was 66.7%; in that of `O=C(C1CCS(=O)(=O)CC1)N1CCC(c2ccc(F)cc2)C1` (stereo not given), -9.51%.
On to `CC(=O)c1ccc(S(=O)(=O)N2CCOC(Cn3ccnc3)C2)cc1` (stereo not given), for which the INHIBITION amounted to 30.4%.
`CN(C1CCCCC1)S(=O)(=O)N1CCN(Cc2ccco2)CC1`: the INHIBITION worked out at 40%.
In the case of `O=C1[C@@H]2CC[C@@H](CN(C3CCOCC3)C2)N1Cc1cscn1` it was 33%; in that of `O=C1CCN(C(=O)NCCCc2ccc(Cl)cc2Cl)CCN1`, -12.1%; in that of `COc1ccc(C(=O)Nc2cnn(CCN3CCOCC3)c2)c(O)c1`, 29.5%.
In the case of `COCCNC(=O)Cn1ccc2ccc(F)cc21` it was 17.1%; in that of `COc1c(CNC2CCOc3c(F)cccc32)c(C)nn1C` (stereo not given), 20%; in that of `COc1cc(N2CC[C@@H](O)[C@@H]2Cc2cccnc2)ncn1`, 85.8%.
Turning to `Cc1c[nH]c(CN(C)c2nc(C3CCCC3)nc3c2cnn3C)n1`, the INHIBITION was determined as 60.1%.
In the case of `NC(=O)c1ccc(CN2CCCC(O)C2)cc1` (stereo not given) it was -6.32%.
In the case of `Cc1cn2c(n1)CCC(NC(=O)c1ccc(CS(C)(=O)=O)o1)C2` (stereo not given) it was 13.1%.
In the case of `Cc1cnn(CCCNC(=O)NCCC(=O)Nc2ccccc2)c1` it was 22.6%; in that of `Cn1cc(Cl)c(CN(Cc2ccsc2)CC2CCCO2)n1` (stereo not given), 11.5%.
Regarding `Cc1cccc(-n2cc3nc(N4CCC(C)CC4)[nH]cc-3c2=O)c1`, the INHIBITION is given as 23.4%.
In the case of `Cc1nc(C)n(CC2CCCN2CC(=O)NCCC2=CCCCC2)n1` (stereo not given) it was 77.7%; in that of `N#Cc1ccc(CNC(=O)NCCC(=O)NC2CCCC2)c(F)c1`, 17.1%; in that of `CC(C)c1csc(C2CCCN(C(=O)c3ncccn3)C2)n1` (stereo not given), 31.9%.
In the case of `Cc1nnc(NCCC(=O)N(C)Cc2ccccc2)c(C#N)c1C`, the INHIBITION came out at -5.65%.
In the case of `COc1cc(CNCc2ccnc(N3CCOCC3)c2)cc(OC)c1` it was 19.2%.
With `Cc1cc(-c2cnc(C(C)C)nc2CN(C)C(=O)c2ccccn2)on1`, the INHIBITION turned out to be 30.4%.
Consider `CCC(CO)Nc1nc(C(F)F)nc2ccccc12` (stereo not given), for which the INHIBITION came out at 8.41%.
Turning to `CNC(=O)C1(C)CN(c2nc(C)cc(C)n2)CCO1` (stereo not given), the INHIBITION came to -3.94%.
In the case of `O=c1[nH]nc2c(N3CCCCCC3)nccn12` it was 47.4%.
Consider `O[C@@H]1C[C@H]2CN(Cc3ccsc3)[C@@H](Cc3ccccc3)CN2C1`, for which the INHIBITION is listed as 39.3%.
Consider `CS(=O)(=O)c1cccc(C(=O)NCC2(c3ccccc3)CC2)c1`, for which the INHIBITION was determined as 86.8%.
In the case of `O=S(=O)(C1CC1)N1C[C@@H]2COC[C@]2(COc2ccccn2)C1` it was 26.3%; in that of `CCn1cnnc1CNC(=O)N1CCN(CCc2ccccc2)CC1`, 23.4%.
In the case of `CCN1C[C@H]2C3(CCN(C(=O)NC(C)C)CC3)CC[C@@]2(C(=O)N(C)C)C1` it was 28.5%; in that of `CNc1nc(CNC(=O)Nc2cccc(COCCOC(C)C)c2)cs1`, 52.4%; in that of `Cc1cnn(CCNCC(O)COc2ccc(Cl)cc2Cl)c1` (stereo not given), 66.7%.
In the case of `Cc1cnc(CNC(=O)[C@@]23CCO[C@@H]2CCN(c2ncccn2)C3)cn1` it was 9.51%; in that of `Cc1cc(C(=O)NC2CCC3(CCC(=O)N3)CC2)no1` (stereo not given), -20.8%; in that of `CS(=O)(=O)N1CCC(C(=O)NC(Cc2ccsc2)c2nccs2)CC1` (stereo not given), 38.1%.
Turning to `CC(CO)NC(=O)c1ccc(NCc2ccccc2)cc1` (stereo not given), the INHIBITION is 19.8%.
On to `Cc1cc(CN2CCCCC2Cn2cncn2)no1` (stereo not given), for which the INHIBITION turned out to be 20.8%.
In the case of `CCCn1cc(NC(=O)c2ccc(NC(=O)NC3CC3)cc2)ccc1=O` it was -13.4%; in that of `COC(=O)c1cc2c(OC)c(OC)c(OC)cc2[nH]1`, 32.2%.
In the case of `Cc1csc(C2(NCCC(=O)N3CCOCC3)CCCC2)n1` it was 20.9%; in that of `CS(=O)(=O)NCC1(O)CCCN(C(=O)CCn2cc(Cl)cn2)CC1` (stereo not given), -28.7%.
In the case of `CCC[C@@H]1CN(S(=O)(=O)c2ccc(C)c(F)c2)C[C@H]1N(C)C` it was 37.8%; in that of `CCc1nnsc1C(=O)N1CCCC(n2nc(C)nc2C)C1` (stereo not given), -10.75%.
In the case of `CC1(C)CC(N2CCN(C3CCCC3)C(CCO)C2)CC(C)(C)C1` (stereo not given), the INHIBITION was -2.98%.
In the case of `CC(C)NC(=O)N1CCN(CC2CC2)CC2(CC(=O)N(C)C2)C1` (stereo not given) it was 79.5%; in that of `Cn1ccc2cc(CC3COCCN(C(=O)c4cccnc4)C3)ccc21` (stereo not given), 29.61%; in that of `CC(c1cccnc1)N(C)Cc1csc(-c2ccccn2)n1` (stereo not given), -45.8%.
In the case of `CCn1cc(-c2cc(C(F)(F)F)nn2CCC#N)cn1` it was 11.8%; in that of `CN1CCC(N[C@@H]2CO[C@H](CNC(=O)c3cccs3)[C@H]2O)CC1`, 17.4%; in that of `CC(C)n1cc(CN2CCCN(C(=O)CC3CCCCC3)CC2)cn1`, 4.71%.
Turning to `Cn1ncc2c1NC(=O)CC2c1ccccc1Cl` (stereo not given), the INHIBITION is given as 54.5%.
In the case of `CC(C)N1CCCC(CNC(=O)CN(C)S(=O)(=O)c2ccccc2)C1` (stereo not given) it was -3.21%.
In the case of `Cn1cc(C2=NOC(C(=O)NC3(c4ccccc4)CCCC3)C2)cn1` (stereo not given) it was -6.975%.
In the case of `CCN(CC)CC1CN(Cc2nccs2)Cc2nccn2C1` (stereo not given) it was -42.8%; in that of `CCC(=O)N1CCC2(CC1)C(c1cccnc1)CC(=O)N2CCOC` (stereo not given), 59.3%.
For the molecule `CCOc1c(Cl)cc(/C=C/c2ncc(C(=O)O)s2)cc1OC`, the INHIBITION is reported as 7.27%.
In the case of `Cn1cc(N2C(=O)CC[C@@H]3[C@H]2CCN3C(=O)c2cscn2)cn1` it was 52%; in that of `CCOC[C@@H]1CCC[C@@]12CN(Cc1nccs1)CCO2`, 35.8%; in that of `O=C(Nc1ccccc1)N1C[C@@H]2C[C@H](C(=O)N3CCCC3)[C@H](C1)O2`, -13.2%.
In the case of `Cn1cnnc1C1CCCN1C(=O)Nc1cccc(OC(F)F)c1` (stereo not given) it was 30.7%; in that of `CCC(C#N)NC(=O)c1cc(Br)c2c(c1)OCCO2` (stereo not given), -36.1%.
In the case of `O=S(=O)(NCc1ccccc1)Nc1ccc(-n2ccnc2)cc1` it was 44.8%; in that of `CCC(NC(=O)C1CCN(S(C)(=O)=O)CC1)c1ccc(C)cc1C` (stereo not given), 88%; in that of `Cc1noc(C)c1C(=O)N(C)C(C)c1ccc(S(C)(=O)=O)cc1` (stereo not given), 10.7%.
With `CNC(=O)CN1CCC2(CCCN(CC3CCOC3)C2)CC1` (stereo not given), the INHIBITION is on record as 8.6%.
Regarding `N#Cc1cn[nH]c1NCc1cc(I)cc(I)c1O`, the INHIBITION was 19.7%.
In the case of `c1cc(CN2CCC3(CC2)COC(COCC2CC2)C3)cs1` (stereo not given) it was 19.8%.
In the case of `COC(=O)CC(NC(=O)c1cc(OC)c2c(c1)OCCO2)c1cccs1` (stereo not given) it was 29.4%; in that of `CN1CC(=O)N(c2cnn(C)c2)CC12CCN(Cc1nccn1C)C2` (stereo not given), 11.8%.
In the case of `CC(NC(=O)NC1CC1)c1nc(-c2ccccc2)cs1` (stereo not given) it was 11.5%; in that of `COc1cccc(OCC2CCCN(C(C)=O)C2)c1` (stereo not given), -20.9%; in that of `COC(=O)c1ccc(NC(=O)CCc2ccncc2)c(C)c1`, 50.1%.
Turning to `CC(c1nncn1C)n1cc(-c2cc(CN3CCCC3)cs2)nn1` (stereo not given), the INHIBITION is recorded as 57.2%.
In the case of `CCn1cc(-c2cc(-c3ccn(C)c3)nc(N)c2C#N)cc1C#N` it was 81.1%; in that of `CCS(=O)(=O)NC(CCSC)C(=O)Nc1cccc(C)c1C` (stereo not given), 26.9%; in that of `Cn1nnc2c1C(COCc1cccnc1)CN(Cc1ccoc1)C2` (stereo not given), 29.4%.
In the case of `CN(CCC(F)(F)F)C(=O)C1CSCN1C(=O)C(C)(C)C` (stereo not given) it was 31.2%.
In the case of `Cn1cc(N2CCC3(CCCN(Cc4ccoc4)C3)C2=O)cn1` (stereo not given) it was -2.72%; in that of `Cc1ccc(NC(=O)CN2CCOCC2)c(F)c1`, 28%.
Take `O=C(Nc1nc2c(s1)CNCC2)C1CC1`: the INHIBITION is recorded as 52.7%.
In the case of `COc1ccc2nnc(C(=O)NC3CCCC3)nc2c1` it was -65.8%.
In the case of `Cc1ccc(NC2CCN(C(=O)c3cccnc3N(C)C)CC2)nn1` it was 21.6%.
In the case of `CC(C)c1cc(COCCC(=O)O)no1` it was 44.1%; in that of `Cc1cc(NCC2CCCO2)cc(=O)n1C` (stereo not given), 29.3%.
Consider `Cc1ccn(CC(=O)Nc2cc(-c3ccncc3)[nH]n2)n1`, for which the INHIBITION was 39.6%.
For the molecule `CCCN(Cc1cnc2ccccc2n1)Cc1ccccc1OC`, the INHIBITION is 61.9%.
With `Cc1cnc(CN2CCCC2c2noc(C(C)C)n2)cn1` (stereo not given), the INHIBITION is recorded as 9.54%.
In the case of `CC(C)(CO)NCc1ccc(OCc2ccc3c(c2)OCCO3)cc1` it was 13.5%.
In the case of `Cc1[nH]nc2ncc(C(=O)N3CCN(CCC(C)C)CC3)cc12` it was 23.7%; in that of `Cc1csc(N2CCN(C(=O)c3cc(C4CC4)[nH]n3)CC2)n1`, 12%.
On to `CC(C)n1c(C(=O)N2CCCC2)nc2c1CCN(c1ncccn1)C2`, for which the INHIBITION was 33.4%.
In the case of `CN1CCCC1c1cncc(C(=O)NCCN2CCCC2)n1` (stereo not given) it was -40.1%; in that of `COc1ccc(OC)c(C2CCN(C(=O)C3CCOCC3)C2)c1` (stereo not given), 50.1%; in that of `CC(C)CC(=O)NCCn1nc(C2CCNC2)c2cccnc21` (stereo not given), 44.8%.
Regarding `CCc1n[nH]c(C2CN(C(=O)c3ccnc(C4CC4)n3)CCO2)n1` (stereo not given), the INHIBITION came out at 31.3%.
